FBPA Giardia inh – blocks Giardia fructose-bisphosphate aldolase activity; actives 0.71% (n = 290,000); purified Giardia FBPA; Potency, µM (top dose mostly 59.6 µM), without a hit: at the highest dose activity, negative = inhibition, usual class: inhibitors; also: potency is read from the fitted curve at half-maximal effect; % is scaled to controls: 0 for no effect and ±100 for the full control effect; nearly all actives have a fitted effect of over 55% in size
Target sequence (A8B2U2 whole entry, looked up): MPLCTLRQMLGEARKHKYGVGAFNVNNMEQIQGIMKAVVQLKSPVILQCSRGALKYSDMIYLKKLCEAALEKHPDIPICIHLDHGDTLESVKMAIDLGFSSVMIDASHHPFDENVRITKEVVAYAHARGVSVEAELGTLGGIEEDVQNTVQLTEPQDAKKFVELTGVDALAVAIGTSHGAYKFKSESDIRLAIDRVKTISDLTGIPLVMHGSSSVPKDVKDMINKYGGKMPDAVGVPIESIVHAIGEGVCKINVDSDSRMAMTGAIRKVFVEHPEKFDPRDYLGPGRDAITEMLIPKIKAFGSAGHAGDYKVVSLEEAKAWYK
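Giardia FBPA (40 nM reagent) was preincubated 10 min at RT with compound (up to 57.5 uM final), then substrate plus GAPDH/TPI/NAD/arsenate coupling system with diaphorase/resazurin was added; resorufin fluorescence (525/598 nm) was read after 20 min.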
Shiga toxin inh – blocks Shiga toxin action in Vero cells; Vero cells, Shiga toxin protein synthesis inhibition reporter; AID 2315; inhibition, % at 38.7 µM; actives 9.2% (n = 290,000); in the data active = inhibition mostly above about 28%, no sharp cut-off; inactive = mostly below about 43%; also: 0% is about no effect
NS1 function inh – influenza NS1 inhibition | actives 0.4% (n = 270,000) | Potency, µM (top dose mostly 46.1 µM), inactives show top-dose activity, positive = more growth; calls by dose curve; also: potency is read from the fitted curve at half-maximal effect; actives are rising curves; nearly all actives have a fitted effect of over 50% in size
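A cell-based growth assay was used: compounds that relieve NS1-induced slow growth of budding yeast raise OD600. Assay medium was yeast nitrogen base with ammonium sulphate and -URA supplement, pH 6.0, with 2% galactose.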
Cycloheximide cs – counter-screen hit for Shiga toxin inhibitors, cycloheximide; cell reporter, cycloheximide protein synthesis inhibition counterscreen; max response, %; actives 12% (n = 300,000); AID 2314; in the data active = max response mostly above about 13%, no sharp cut-off; inactive = mostly below about 14%; also: read at 38.3 µM for the half of the compounds with a filed dose; 0% is about no effect
Pf growth 48h – inhibits P. falciparum growth in the first generation, 48 h | P. falciparum luciferase growth in erythrocytes, 48 h | Potency, µM (series often up to 28.7 µM), for inactives: at the top dose activity change, negative = inhibition, usual class: inhibitors | actives 5.9% (n = 310,000) | AID 504832; also: potency is read from the fitted curve at half-maximal effect; % is scaled to controls: 0 for no effect and ±100 for the full control effect
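Luminescence readout; reporter = integrated firefly luciferase in P. falciparum. RBC culture at 2% hematocrit, 0.1% parasitemia final, 37 C/5% CO2; decreased signal taken as growth inhibition.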
Pf growth 96h – inhibits malaria parasite growth, 96 h; P. falciparum luciferase reporter growth, 96 h; Potency, µM (top dose mostly 28.7 µM), for inactives: at the top dose activity change, negative = inhibition, actives largely listed as inhibitors; actives 6.9% (n = 320,000); AID 504834; also: potency is read from the fitted curve at half-maximal effect; % is scaled to controls: 0 for no effect and ±100 for the full control effect
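Plates of compound plus infected erythrocytes (2% hematocrit, 0.05% parasitemia final) incubate 96 hours, 37 C, 5% CO2. Detection reagent added; reduced luminescence from the parasites' luciferase reporter flags inhibition.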
An asterisk follows results filed as active; ? = inconclusive; . = no result shown; [ ] = dose if it differs, or a comment. Only some compounds are listed: those with a hit (about 21% of all), similar ones and a draw of the others. Unless noted, calls follow the shape of the dose curve; as a rule, active = well fitted curve in the direction sought with a large enough effect; inconclusive = small, poorly fitted or top-dose-only effect, or another doubt; inactive = no such curve, though single readings can be large; an effect the other way counts as inactive or inconclusive.

SMILES | FBPA Giardia inh | Shiga toxin inh | NS1 function inh | Cycloheximide cs | Pf growth 48h | Pf growth 96h
Cn1c(N)c(C(=O)c2cc(-c3ccncc3)nc3ccccc23)c(=O)n(C)c1=O | -3.7% | -7.8 | . | 3.8 | -27.3% | ?
COc1ccccc1-c1nnc(SCc2nc3ccccc3[nH]2)n1C | -4.7% | -4.2 | 11.0% | -2.4 | -10.8% | .
COc1ccc(C)c2sc(N(CCN(C)C)C(=O)c3cccc(N4C(=O)CCC4=O)c3)nc12 | . | . | . | . | ? | 12.7%
O=C(COc1ccc(Br)cc1Br)NNC(=O)c1cccs1 | -2.6% | 43.8 | 0.4% | 17.8 | 41.6% | 1.2%
CCOC(=O)c1cc(CC)sc1/N=C/C1C(=O)CC(C)(C)CC1=O | 3.1% | -1.2 | -4.1% | -1.0 | 6.3% | 44.6%
Oc1ccccc1-c1cc(-c2ccc3c(c2)OCCO3)n[nH]1 | -2.5% | 46.8 | -32.7% | 31.6* | 329.3% | 198.2%
O=c1c(-c2ccc(F)cc2)nc2cnc(N3CCOCC3)nc2n1C[C@H]1CCCO1 | -0.1% | . | . | . | . | .
CC(=O)N1CSCC1C(=O)NNS(=O)(=O)c1cccc(C(F)(F)F)c1 (stereo unspecified) | 1.7% | 20.1 | 2.8% | -1.9 | 2.9% | 51.4%
CC(=O)c1cccc(NC(=S)NC(=O)c2ccc(C)cc2)c1 | -17.2% | 87.7* | -0.2% | 39.9* | 70.8% | 9.6%
COc1cc(/C=N/NC(=O)c2cccc([N+](=O)[O-])c2)ccc1OCc1ccccc1 | 0.2% | -16.0 | 17.5% | 2.3 | 16.5µM* | 9.28µM*
N#Cc1cc(C(=O)Cc2ccccc2)c[nH]1 | 1.6% | 6.2 | 2.1% | 5.8 | 16.8% | 14.7%
COc1ccc(CCNC(=O)CSc2nnc3ccc(-c4ccccn4)nn23)cc1OC | . | . | . | . | -0.2% | ?
CC1=CC(C)(C)N(C(=O)c2ccc(F)cc2)c2cc3c(cc21)OCO3 | -19.2% | -11.1 | -68.0% | -2.4 | 11.7µM* | -18.4%
O=C(CN1CCCC1)Nc1nc(-c2ccc3c(c2)CCN3C(=O)c2ccccc2F)cs1 | . | 31.0 | 2.9% | 20.0* | 14.7µM* | ?
CCOc1ccccc1/C=C/C(=O)c1ccc(Cl)cc1 | 0.6% | 23.0 | -11.1% | 14.5* | 13.3% | -77.2%
CCc1ccc(N2Cc3ccccc3C2)cc1 | -18.6% | 98.6* | 5.6% | 58.4* | -87.9% | ?
COc1ccc2cc3cc(C(=O)NCCC(C)C)oc3nc2c1 | 3.0% | 51.0 | -1.8% | -0.8 | ? | -3.5%
COC(=O)C/C=C/C(C)C(OCc1cccc(-c2ccccc2)c1)C1CCCCC1 (stereo unspecified) | -2.3%[12.9 µM] | . | . | . | . | .
Cn1cc(C(=O)Nc2ccc3c(c2)CCC3)cn1 | -8.6% | 74.7* | -8.5% | 56.1* | 102.7% | 140.5%
CCCCOc1ccccc1Cn1c(=O)oc2ccccc21 | 11.3% | -8.8 | -3.1% | -1.1 | -0.1% | 15.8%
Cc1ccc(OCC(=O)N2CCCCC2)c(Br)c1 | 7.2% | 63.2* | -8.8% | 38.0* | 34.4% | 19.9%
CCc1cc2cc(C)ccc2nc1SCC(=O)NC1CCCC1 | -2.2% | -13.2 | -23.9% | -1.1 | ? | -4.5%
COc1ccc(C(=O)COC(=O)c2ccccc2O)c(OC)c1 | . | . | . | . | 346.9% | 280.1%
CC(=O)Nc1ccc(S(=O)(=O)NC(=O)C23CC4CC(CC(C4)C2)C3)cc1 | 9.0% | -9.7 | 0.5% | -2.8 | . | 0.928µM*
Clc1cccc(N=NN2CCOCC2)c1Cl | -0.2% | 13.5 | -7.2% | 20.3* | ? | 26.1%
SMILES | FBPA Giardia inh | Shiga toxin inh | NS1 function inh | Cycloheximide cs | Pf growth 48h | Pf growth 96h
COc1ccc(-c2cc(=O)oc3c(C)c(OC(C)C(=O)NCc4ccccn4)ccc23)cc1 (stereo unspecified) | 28.3% | -2.5 | -15.5% | -1.4 | ? | ?
COc1ccccc1/C=C(/CC(=O)NCc1ccc2c(c1)OCO2)c1nc2ccccc2s1 | -1.0% | 67.2* | 1.6% | 20.5* | 15.9% | ?
c1ccc(-c2cc(-c3cc(-c4ccccn4)[nH]n3)n[nH]2)nc1 | . | . | 0.0% | . | . | .
CC(C)Oc1ccc(S(=O)(=O)N2CCOCC2)cc1NC(=O)CN1C(=O)NC2(CCCC2)C1=O | . | -22.5 | 5.8% | -1.7 | ? | -25.7%
Cc1ccc(C(=O)CSC2=C(C#N)C(c3ccco3)C3=C(CCCC3=O)N2)cc1 (stereo unspecified) | -4.7% | -17.8 | 15.8% | 18.0* | ? | -24.0%
O=C(CSc1nncn1-c1cccnc1)N(c1ccccc1)c1ccccc1 | -0.6% | -12.0 | -1.6% | -0.9 | 6.1% | ?
O=C(CN(C(=O)CNC(=O)c1cccs1)c1ccccc1F)NC1CCCC1 | -0.8% | -4.5 | -7.2% | -2.5 | -7.2% | ?
CC(=O)C1=C(C)NC(SCC(=O)c2ccc(Cl)c(Cl)c2)=C(C#N)C1c1ccco1 (stereo unspecified) | -25.6% | 14.0 | ? | 9.7 | 1.17µM* | -111.7%
CCC(=O)Nc1ccc(C(=O)Nc2ccc(OC)cc2[N+](=O)[O-])cc1 | 5.6% | 25.9 | -0.1% | 0.8 | 2.2% | -26.2%
COc1ccc(NC(=O)Cc2coc3cc(C)ccc23)cc1S(=O)(=O)N1CCOCC1 | -12.3% | -3.6 | 7.5% | 1.8 | -8.4% | 69.9%
COc1ccc(/C=N/NC(=O)c2cccc(NC(C)=O)c2)c(OC)c1 | 6.7% | -10.0 | . | -1.4 | 2.6% | ?
O=C(Nc1ccon1)c1sc2cc(Cl)ccc2c1Cl | . | -5.1 | 10.8% | -3.1 | ? | -19.1%
Cc1nc([N+](=O)[O-])cn1CC(=O)c1ccc(OC(F)(F)F)cc1 | 5.2% | 4.8 | -0.9% | -2.6 | 7.8% | 35.5%
COc1ccc(C2C(C(=O)c3ccccc3)=C(C)Nc3nc4ccccc4n32)cc1OC (stereo unspecified) | -3.3% | 35.5 | 8.7% | 6.5 | -21.0% | 3.29µM*
COc1ccc(NC(=O)c2cc(S(=O)(=O)N3CCOCC3)cs2)cc1 | 0.1% | -10.1 | 0.2% | 14.8 | 0.0% | 2.5%
Cc1ccnc(NC(=O)CSc2ccccn2)c1 | 1.3% | 42.2 | -1.3% | 29.2* | 54.8% | 92.5%
Cc1ccc(-n2cc(CNCCc3ncc(C)[nH]3)c(-c3ccc(F)cc3)n2)cc1 | 0.0% | 7.3 | 0.9% | 14.0* | 1.65µM* | 19.6%
CCCCCc1nc2c(=O)n(C)c3ccccc3c2o1 | 0.0%[12.9 µM] | 123.4* | -30.6% | 64.4* | ? | 1.6%
O=C(N/N=C1\C2CN3CCN(C2)CC1(c1ccccc1)C3)c1ccc(F)cc1 | 4.2% | 0.0 | 16.5% | 23.4* | -7.2% | 0.8%

Compound activity: PubChem BioAssay, National Center for Advancing Translational Sciences (NCATS)
